High-throughput results: PubChem BioAssay, Sanford-Burnham Center for Chemical Genomics
CYP2C19 inh: human CYP2C19 inhibition. CYP2C19 Supersomes, luciferin-H EGE luminescence, 30 min. inhibition, % at 5 µM. AID 778. hit rate 21% among 96,000. P33261;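 active means CYP2C19 inhibition above a set limit at 5 µM in the primary screen, cut at about 50% in these data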;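 further: plate controls were negative control wells for no effect and 2.5 mM tranylcypromine positive control for full effect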
CYP2C9 activ: activators of human CYP2C9 | P11712 | recombinant CYP2C9, luciferin-H conversion, luminescence; hits give high values; factor 1 = untreated enzyme, 0 = blocked | activation factor at 5 µM | hit rate 1.4% among 96,000 | AID 1024;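 active means activation factor of 2 or more for CYP2C9 at a 5 µM dose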;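 further: 0 = sulfaphenazole-blocked wells and 1 = vehicle-only wells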
CYP2C19 act: activators of human cytochrome P450 2C19; 96,000 tested, under 10 active; activation factor at 5 µM; P33261; recombinant CYP2C19, luciferin-H EGE luminescence; hits give high values; 0 = fully inhibited enzyme, 1 = untreated enzyme; AID 1025;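 active means activation factor of at least 2 at 5 µM in the primary screen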;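 further: 0 = wells with 2.5 mM tranylcypromine and 1 = vehicle-only wells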
CYP2C9 inhib: inhibitors of human CYP2C9; P11712; CYP2C9 Supersomes, luciferin-H conversion, luminescence; inhibition, % at 5 µM; hit rate 20% among 96,000; AID 777;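 active means blocking of liver enzyme CYP2C9 beyond about 50% at 5 µM, limit read from the data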
PLAP activator: activates human placental alkaline phosphatase; hit rate 1.2% among 96,000; activation fold at 20 µM; AID 696; purified PLAP enzyme, luminescent substrate read-out; hits give high values; in the data active means activation fold above about 2
Target sequence (P05187 whole entry, looked up): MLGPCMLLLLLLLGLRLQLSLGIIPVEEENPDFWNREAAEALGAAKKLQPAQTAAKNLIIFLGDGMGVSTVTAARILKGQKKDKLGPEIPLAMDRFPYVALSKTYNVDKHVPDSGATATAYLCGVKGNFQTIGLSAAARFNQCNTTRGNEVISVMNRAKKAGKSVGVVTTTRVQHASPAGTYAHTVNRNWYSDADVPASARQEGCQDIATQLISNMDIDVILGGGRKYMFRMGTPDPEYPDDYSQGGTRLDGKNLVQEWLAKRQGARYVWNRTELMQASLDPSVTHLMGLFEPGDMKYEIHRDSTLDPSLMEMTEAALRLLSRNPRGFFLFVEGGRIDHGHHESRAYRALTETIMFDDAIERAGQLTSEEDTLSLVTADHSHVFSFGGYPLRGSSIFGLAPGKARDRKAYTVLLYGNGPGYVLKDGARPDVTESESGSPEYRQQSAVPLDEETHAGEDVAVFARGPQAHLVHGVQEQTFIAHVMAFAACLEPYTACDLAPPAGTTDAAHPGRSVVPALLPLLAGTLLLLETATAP
* = called active by the depositor. Most compounds without a hit are left out; they make up all but 31% or so of the library.

How did Cc1ccc(CC(=O)N2CCOCC2)cc1 do in these assays?
CYP2C19 inh: 30.1; CYP2C9 activ: 1.1; CYP2C19 act: 0.7; CYP2C9 inhib: -5.6; PLAP activator: 0.9

What do the screens show for `Cc1nn(Cc2c(F)c(F)c(F)c(F)c2F)c(C)c1NC(=O)c1ccc(COc2ccccc2Cl)o1`?
CYP2C19 inh: 53.2*; CYP2C9 activ: 0.4; CYP2C19 act: 0.5; CYP2C9 inhib: 59.3*; PLAP activator: 1.4

How did CC1=CC(C)(C)Nc2ccc(C)cc21 do in these assays?
CYP2C19 inh: 9.0; CYP2C9 activ: 1.2; CYP2C19 act: 0.9; CYP2C9 inhib: -20.9; PLAP activator: 1.2

Results for C/C=C/Cn1c(SCc2ccc(Cl)cc2)nc2c1c(=O)[nH]c(=O)n2C ?
CYP2C19 inh: 48.2; CYP2C9 activ: 0.4; CYP2C19 act: 0.5; CYP2C9 inhib: 57.8*; PLAP activator: 0.9

Results for COc1cc(C(=O)NCCC(C)C)c([N+](=O)[O-])cc1OC ?
CYP2C19 inh: -0.3; CYP2C9 activ: 1.1; CYP2C19 act: 1; CYP2C9 inhib: -14.4; PLAP activator: 0.9

What do the screens show for `O=C(Nc1cc(Sc2nc3ccccc3s2)cc([N+](=O)[O-])c1)c1ccccc1F`?
CYP2C19 inh: 35.7; CYP2C9 activ: 0.3; CYP2C19 act: 0.6; CYP2C9 inhib: 70.7*; PLAP activator: 1

What do the screens show for `COC(=O)C1=C(N)OC2=C(C(=O)CC(C)(C)C2)C1c1cccs1` (stereo not drawn)?
CYP2C19 inh: 72.9*; CYP2C9 activ: 0.2; CYP2C19 act: 0.3; CYP2C9 inhib: 80.9*; PLAP activator: 0.9

Results for Cc1ccc(-n2c(-c3cccc(C)c3)n[nH]c2=S)cc1 ?
CYP2C19 inh: 38.1; CYP2C9 activ: 0.8; CYP2C19 act: 0.6; CYP2C9 inhib: 23.6; PLAP activator: 1.8

How did Cn1c(=O)c(C(=O)CSc2nnc(Nc3ccccc3)s2)c(N)n(Cc2ccccc2)c1=O do in these assays?
CYP2C19 inh: 3.3; CYP2C9 activ: 0.3; CYP2C19 act: 1; CYP2C9 inhib: 72.4*; PLAP activator: 1

Results for O=C(O)CCCNS(=O)(=O)c1ccc(Br)s1 ?
CYP2C19 inh: 6.6; CYP2C9 activ: 0.9; CYP2C19 act: 0.9; CYP2C9 inhib: 10.1; PLAP activator: 1

Results for CCc1cc2cc3c(cc2nc1SCC(=O)N1CCN(C(=O)c2ccco2)CC1)OCO3 ?
CYP2C19 inh: 15.1; CYP2C9 activ: 0.5; CYP2C19 act: 0.8; CYP2C9 inhib: 46.9; PLAP activator: 0.9

How did CCN(Cc1ccccc1)C(c1cccc(C#N)c1)c1nnnn1C(C)(C)C (stereo not drawn) do in these assays?
CYP2C19 inh: 72.4*; CYP2C9 activ: 0.1; CYP2C19 act: 0.3; CYP2C9 inhib: 91.0*; PLAP activator: 1.5

Results for CCCCC(=O)Nc1c(C)cc(C)cc1Cl ?
CYP2C19 inh: 26.3; CYP2C9 activ: 0.9; CYP2C19 act: 0.7; CYP2C9 inhib: 13.1; PLAP activator: 0.9

What do the screens show for `O=S1(=O)CCC(N=Cc2cc(Br)ccc2O)C1` (stereo not drawn)?
CYP2C19 inh: -11.0; CYP2C9 activ: 1.1; CYP2C19 act: 1.1; CYP2C9 inhib: -7.8; PLAP activator: 1

What do the screens show for `Cc1ccc(OCC(=O)Nc2cccc3nsnc23)c(C)c1`?
CYP2C19 inh: 73.6*; CYP2C9 activ: 0.9; CYP2C19 act: 0.3; CYP2C9 inhib: 7.5; PLAP activator: 1

Results for CC(C)CC(OC(=O)c1cccs1)C(=O)NCc1ccco1 (stereo not drawn) ?
CYP2C19 inh: 43.7; CYP2C9 activ: 0.6; CYP2C19 act: 0.6; CYP2C9 inhib: 40.2; PLAP activator: 1.3

How did CCn1c(COc2ccccc2)nnc1SCC(=O)Nc1cc(OC)ccc1OC do in these assays?
CYP2C19 inh: 27.9; CYP2C9 activ: 1.7; CYP2C19 act: 0.7; CYP2C9 inhib: -73.8; PLAP activator: 1.2

Results for CS(=O)(=O)N(CC(=O)N1CCCCC1)C1CCCCC1 ?
CYP2C19 inh: 32.2; CYP2C9 activ: 0.9; CYP2C19 act: 0.7; CYP2C9 inhib: 6.4; PLAP activator: 1.1

What do the screens show for `CC(=O)c1c(C)[nH]c(C(=O)CSc2nnc(-c3cccs3)n2Cc2ccccc2)c1C`?
CYP2C19 inh: 72.8*; CYP2C9 activ: 0.3; CYP2C19 act: 0.3; CYP2C9 inhib: 72.2*; PLAP activator: 1.6
